Holding throughout (experiment): DAPPL (digital affinity profiling via proximity ligation, sequencing); 10 mM Tris-HCl pH 7.5, 50 mM NaCl, 1 mM DTT, 4% glycerol, room temperature, 30 min; GST-TFs on glutathione beads, 16-mer random dsDNA library, 0.1% formaldehyde crosslink after washing; high values mean tight binding
Holding throughout (settings): protein: recombinant; tags: N-terminal GST; dsDNA, one strand shown

The target in one assay is T1, FLI1 (Homo sapiens, UniProt Q01543 1-452).
T1 sequence: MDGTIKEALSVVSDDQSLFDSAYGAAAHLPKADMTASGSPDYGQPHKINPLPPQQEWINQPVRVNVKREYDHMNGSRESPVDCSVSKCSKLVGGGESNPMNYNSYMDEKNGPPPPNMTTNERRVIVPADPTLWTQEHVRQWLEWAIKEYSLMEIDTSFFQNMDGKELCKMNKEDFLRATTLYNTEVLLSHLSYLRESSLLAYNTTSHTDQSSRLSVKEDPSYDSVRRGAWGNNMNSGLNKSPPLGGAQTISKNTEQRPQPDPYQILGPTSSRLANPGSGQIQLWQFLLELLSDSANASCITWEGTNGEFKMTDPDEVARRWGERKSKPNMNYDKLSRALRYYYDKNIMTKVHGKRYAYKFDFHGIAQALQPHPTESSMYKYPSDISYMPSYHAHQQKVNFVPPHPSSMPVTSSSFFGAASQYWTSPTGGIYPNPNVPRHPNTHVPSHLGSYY
An outline of the steps:
(§1)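 Each value of binding signal is a hexamer's read frequency for a factor divided by the same hexamer's frequency in the tag-only sample. Barcoded, bead-captured GST fusions of human transcription factors made in yeast were pooled with that sample and incubated with 200 nmole of a random double-stranded 16-mer DNA library in Tris/NaCl/DTT/glycerol buffer at room temperature for 30 min. Washing, 0.1% formaldehyde crosslinking, proximity ligation, PCR and Illumina NextSeq500 sequencing followed.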

In a further assay the target is T2, ELK1 (Homo sapiens, UniProt P19419 1-428).
T2 sequence: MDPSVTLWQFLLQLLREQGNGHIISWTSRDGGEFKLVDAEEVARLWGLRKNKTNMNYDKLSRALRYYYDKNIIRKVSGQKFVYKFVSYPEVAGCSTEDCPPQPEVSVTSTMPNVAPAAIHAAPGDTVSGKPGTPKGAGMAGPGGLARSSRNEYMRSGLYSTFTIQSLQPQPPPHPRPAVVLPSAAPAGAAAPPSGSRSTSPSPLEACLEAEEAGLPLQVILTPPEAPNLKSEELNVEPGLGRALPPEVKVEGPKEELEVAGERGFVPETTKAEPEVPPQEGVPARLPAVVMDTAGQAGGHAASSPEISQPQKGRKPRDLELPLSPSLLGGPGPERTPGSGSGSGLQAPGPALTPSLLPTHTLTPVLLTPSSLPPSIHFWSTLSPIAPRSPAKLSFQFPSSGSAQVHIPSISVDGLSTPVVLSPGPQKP
An outline of the steps:
as §1

A further assay addresses T3, GABPA (Homo sapiens, UniProt Q06546 1-454).
T3 sequence: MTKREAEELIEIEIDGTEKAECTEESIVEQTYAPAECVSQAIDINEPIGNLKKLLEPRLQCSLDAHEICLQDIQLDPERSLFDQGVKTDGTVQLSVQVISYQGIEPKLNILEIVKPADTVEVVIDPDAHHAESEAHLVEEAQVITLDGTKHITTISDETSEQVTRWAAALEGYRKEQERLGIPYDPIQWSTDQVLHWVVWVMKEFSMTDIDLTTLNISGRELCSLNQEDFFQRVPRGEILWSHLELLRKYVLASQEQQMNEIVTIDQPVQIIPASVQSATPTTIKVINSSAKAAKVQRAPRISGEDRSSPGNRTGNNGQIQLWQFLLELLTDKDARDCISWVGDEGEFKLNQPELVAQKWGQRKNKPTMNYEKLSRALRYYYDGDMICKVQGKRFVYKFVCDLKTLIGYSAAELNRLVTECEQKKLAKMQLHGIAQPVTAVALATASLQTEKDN
In short, it runs like this:
as §1

Another assay deals with T4, ERG (Homo sapiens, UniProt P11308 1-479).
T4 sequence: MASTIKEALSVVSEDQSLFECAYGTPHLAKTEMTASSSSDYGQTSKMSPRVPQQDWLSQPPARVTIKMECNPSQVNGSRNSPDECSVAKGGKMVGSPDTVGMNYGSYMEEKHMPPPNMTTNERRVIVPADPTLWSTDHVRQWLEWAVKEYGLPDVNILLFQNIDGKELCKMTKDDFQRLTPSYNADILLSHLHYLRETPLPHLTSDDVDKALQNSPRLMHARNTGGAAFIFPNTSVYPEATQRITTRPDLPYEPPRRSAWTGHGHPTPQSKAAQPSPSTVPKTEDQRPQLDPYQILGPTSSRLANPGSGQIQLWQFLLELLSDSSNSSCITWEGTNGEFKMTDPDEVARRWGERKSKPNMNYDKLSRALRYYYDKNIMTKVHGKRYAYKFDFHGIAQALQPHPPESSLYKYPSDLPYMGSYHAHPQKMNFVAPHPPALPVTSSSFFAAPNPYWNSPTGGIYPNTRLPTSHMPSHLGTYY
An outline of the steps: as §1

The target in another assay is ELF1 (Homo sapiens, UniProt P32519 1-619). An outline of the steps: as §1
For the next assay, the target named is SPI1 (Homo sapiens, UniProt P17947 1-270). An outline of the steps: as §1
A further assay concerns the target T5, ELK3 (Homo sapiens, UniProt P41970 1-407).
T5 sequence: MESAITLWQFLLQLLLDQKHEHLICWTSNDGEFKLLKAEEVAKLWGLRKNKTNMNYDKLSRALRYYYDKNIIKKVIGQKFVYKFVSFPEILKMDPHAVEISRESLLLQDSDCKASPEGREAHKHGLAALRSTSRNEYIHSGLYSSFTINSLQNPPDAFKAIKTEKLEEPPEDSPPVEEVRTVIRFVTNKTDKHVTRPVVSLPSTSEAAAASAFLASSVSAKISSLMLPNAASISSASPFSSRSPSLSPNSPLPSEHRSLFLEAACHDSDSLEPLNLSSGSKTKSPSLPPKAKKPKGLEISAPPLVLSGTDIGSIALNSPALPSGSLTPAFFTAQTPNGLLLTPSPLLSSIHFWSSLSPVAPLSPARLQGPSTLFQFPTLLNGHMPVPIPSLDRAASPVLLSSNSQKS
In short, it runs like this: as §1

The target of a further assay is T6, FEV (Homo sapiens, UniProt Q99581 1-238).
T6 sequence: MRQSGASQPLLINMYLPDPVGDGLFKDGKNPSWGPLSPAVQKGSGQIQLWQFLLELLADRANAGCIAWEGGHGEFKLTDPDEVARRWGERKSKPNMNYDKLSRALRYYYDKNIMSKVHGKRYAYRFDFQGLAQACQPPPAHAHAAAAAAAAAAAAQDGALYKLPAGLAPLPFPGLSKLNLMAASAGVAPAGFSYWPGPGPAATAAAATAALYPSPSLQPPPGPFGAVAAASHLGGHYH
An outline of the steps:
as §1

Another assay deals with ELF4 (Homo sapiens, UniProt Q99607 1-663). In short, it runs like this: as §1
For the next assay, the target named is T7, ELK4 (Homo sapiens, UniProt P28324-2 1-405).
T7 sequence: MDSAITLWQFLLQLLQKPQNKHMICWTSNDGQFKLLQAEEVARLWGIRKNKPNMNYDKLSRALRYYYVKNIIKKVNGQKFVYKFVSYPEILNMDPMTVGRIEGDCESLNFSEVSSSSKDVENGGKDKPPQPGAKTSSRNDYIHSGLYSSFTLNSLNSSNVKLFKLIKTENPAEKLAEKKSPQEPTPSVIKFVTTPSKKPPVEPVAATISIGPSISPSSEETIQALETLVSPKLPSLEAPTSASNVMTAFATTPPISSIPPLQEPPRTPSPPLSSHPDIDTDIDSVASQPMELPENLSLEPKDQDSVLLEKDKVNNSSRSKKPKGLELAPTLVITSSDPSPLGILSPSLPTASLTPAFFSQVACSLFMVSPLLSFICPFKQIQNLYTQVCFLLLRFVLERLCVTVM
In short, it runs like this:
as §1

Another assay addresses T8, ETV2 (Homo sapiens, UniProt O00321 1-342).
T8 sequence: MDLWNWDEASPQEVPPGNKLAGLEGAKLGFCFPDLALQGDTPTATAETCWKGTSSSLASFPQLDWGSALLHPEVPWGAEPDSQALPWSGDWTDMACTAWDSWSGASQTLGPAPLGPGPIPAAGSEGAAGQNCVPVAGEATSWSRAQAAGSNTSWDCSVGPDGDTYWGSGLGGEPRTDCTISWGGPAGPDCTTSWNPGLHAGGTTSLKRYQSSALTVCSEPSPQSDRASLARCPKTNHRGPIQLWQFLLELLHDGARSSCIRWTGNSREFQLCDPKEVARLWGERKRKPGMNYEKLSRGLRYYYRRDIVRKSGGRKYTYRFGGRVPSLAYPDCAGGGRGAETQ
An outline of the steps: as §1

In the next assay the target is T9, ETV3L (Homo sapiens, UniProt Q6ZN32 1-361).
T9 sequence: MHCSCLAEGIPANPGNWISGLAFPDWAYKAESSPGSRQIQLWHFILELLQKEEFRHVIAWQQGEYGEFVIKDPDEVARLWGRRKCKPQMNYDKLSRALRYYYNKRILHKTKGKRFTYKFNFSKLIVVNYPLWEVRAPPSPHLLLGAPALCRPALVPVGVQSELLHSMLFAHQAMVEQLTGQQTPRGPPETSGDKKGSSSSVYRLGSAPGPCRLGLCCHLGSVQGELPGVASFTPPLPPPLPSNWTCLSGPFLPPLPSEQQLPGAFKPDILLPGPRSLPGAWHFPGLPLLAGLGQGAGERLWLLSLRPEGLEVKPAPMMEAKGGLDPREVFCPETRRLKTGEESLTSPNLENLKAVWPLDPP
An outline of the steps: as §1

The target in another assay is T10, SPDEF (Homo sapiens, UniProt O95238 1-335).
T10 sequence: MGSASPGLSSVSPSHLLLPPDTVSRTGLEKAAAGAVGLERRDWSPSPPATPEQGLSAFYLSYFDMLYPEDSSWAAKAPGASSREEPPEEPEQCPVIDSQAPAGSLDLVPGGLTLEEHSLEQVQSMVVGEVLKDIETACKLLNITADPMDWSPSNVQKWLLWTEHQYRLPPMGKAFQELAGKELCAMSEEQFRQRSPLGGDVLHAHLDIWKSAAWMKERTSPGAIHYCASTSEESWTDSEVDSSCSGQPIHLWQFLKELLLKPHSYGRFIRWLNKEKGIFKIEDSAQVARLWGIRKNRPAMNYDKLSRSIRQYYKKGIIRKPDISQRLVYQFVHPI
In short, it runs like this: as §1

The target of a further assay is T11, ETV7 (Homo sapiens, UniProt Q9Y603 1-341).
T11 sequence: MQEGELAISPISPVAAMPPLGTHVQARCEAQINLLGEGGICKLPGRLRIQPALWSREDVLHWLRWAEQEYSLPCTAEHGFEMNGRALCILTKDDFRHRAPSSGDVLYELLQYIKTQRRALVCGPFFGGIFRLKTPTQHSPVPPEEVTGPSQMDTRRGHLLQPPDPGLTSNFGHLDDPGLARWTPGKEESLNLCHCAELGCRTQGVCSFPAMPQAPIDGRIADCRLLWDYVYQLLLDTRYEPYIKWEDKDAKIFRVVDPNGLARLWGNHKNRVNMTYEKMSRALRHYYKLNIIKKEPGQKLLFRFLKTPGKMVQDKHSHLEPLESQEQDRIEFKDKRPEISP
An outline of the steps: as §1

The next assay deals with T12, ETV3 (Homo sapiens, UniProt P41162-2 1-143).
T12 sequence: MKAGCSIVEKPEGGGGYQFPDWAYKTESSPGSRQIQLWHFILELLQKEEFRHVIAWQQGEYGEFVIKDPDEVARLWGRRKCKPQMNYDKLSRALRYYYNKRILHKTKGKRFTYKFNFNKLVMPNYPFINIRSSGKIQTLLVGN
In short, it runs like this: as §1

The target of a further assay is ETV6 (Homo sapiens, UniProt P41212 1-452). In short, it runs like this:
as §1

ELF1, sequence (P32519 whole entry): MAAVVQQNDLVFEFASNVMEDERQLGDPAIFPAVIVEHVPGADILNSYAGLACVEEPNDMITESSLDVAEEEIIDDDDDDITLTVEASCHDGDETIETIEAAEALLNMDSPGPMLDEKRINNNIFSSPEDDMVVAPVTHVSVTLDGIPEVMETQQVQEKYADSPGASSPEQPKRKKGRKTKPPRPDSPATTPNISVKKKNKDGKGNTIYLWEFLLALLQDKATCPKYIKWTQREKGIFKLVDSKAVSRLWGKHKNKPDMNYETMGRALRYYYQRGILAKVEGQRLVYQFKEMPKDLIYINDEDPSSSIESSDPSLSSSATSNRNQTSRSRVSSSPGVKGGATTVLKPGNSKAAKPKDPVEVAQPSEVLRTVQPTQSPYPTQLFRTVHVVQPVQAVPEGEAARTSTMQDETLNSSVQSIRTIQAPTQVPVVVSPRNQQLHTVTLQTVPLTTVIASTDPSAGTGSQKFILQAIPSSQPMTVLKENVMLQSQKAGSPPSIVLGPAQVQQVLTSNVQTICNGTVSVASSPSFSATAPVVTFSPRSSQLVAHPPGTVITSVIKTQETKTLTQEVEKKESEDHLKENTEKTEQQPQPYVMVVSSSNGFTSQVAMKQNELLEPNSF
ETV6, sequence (P41212 whole entry): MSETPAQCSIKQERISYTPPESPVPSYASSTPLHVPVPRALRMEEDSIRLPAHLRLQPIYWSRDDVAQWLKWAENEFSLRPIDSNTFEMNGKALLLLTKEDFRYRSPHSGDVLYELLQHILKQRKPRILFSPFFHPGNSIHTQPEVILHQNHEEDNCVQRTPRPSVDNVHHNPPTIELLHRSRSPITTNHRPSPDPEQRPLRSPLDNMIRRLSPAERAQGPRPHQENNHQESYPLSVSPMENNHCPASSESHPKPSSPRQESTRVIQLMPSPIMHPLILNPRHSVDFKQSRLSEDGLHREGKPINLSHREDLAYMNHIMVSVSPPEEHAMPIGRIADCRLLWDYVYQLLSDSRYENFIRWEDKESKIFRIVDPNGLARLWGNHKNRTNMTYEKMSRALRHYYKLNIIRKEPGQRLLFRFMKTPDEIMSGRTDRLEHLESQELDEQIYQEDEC
ELF4, sequence (Q99607 whole entry): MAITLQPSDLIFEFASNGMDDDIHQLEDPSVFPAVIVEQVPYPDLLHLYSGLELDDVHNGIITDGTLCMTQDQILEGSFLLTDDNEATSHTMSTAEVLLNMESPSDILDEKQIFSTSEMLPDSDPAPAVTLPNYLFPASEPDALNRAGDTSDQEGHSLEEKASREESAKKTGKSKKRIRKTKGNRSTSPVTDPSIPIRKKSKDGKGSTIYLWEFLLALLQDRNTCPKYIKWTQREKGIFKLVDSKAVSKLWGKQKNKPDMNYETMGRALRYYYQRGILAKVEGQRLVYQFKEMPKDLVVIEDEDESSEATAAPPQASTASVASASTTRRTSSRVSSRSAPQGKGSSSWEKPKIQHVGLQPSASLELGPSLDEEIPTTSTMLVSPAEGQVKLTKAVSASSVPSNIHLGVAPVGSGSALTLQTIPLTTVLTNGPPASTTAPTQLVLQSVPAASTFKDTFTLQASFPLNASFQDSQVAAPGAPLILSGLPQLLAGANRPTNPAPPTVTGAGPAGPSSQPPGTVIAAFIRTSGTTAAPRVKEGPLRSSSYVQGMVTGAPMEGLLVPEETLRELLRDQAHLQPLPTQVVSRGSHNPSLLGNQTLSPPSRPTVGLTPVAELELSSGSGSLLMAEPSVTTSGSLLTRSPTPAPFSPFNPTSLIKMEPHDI

As to CGCGGC, the binding signal in the assay with FLI1 is 1.1 fold enrichment (6-mer frequency, TF over GST control); in the assay with ELK1, 1.08 fold enrichment (6-mer frequency, TF over GST control); in the assay with GABPA it was 1.15 fold enrichment (6-mer frequency, TF over GST control); with ERG it was 1.05 fold enrichment (6-mer frequency, TF over GST control); in the assay with ELF1 it was 1.04 fold enrichment (6-mer frequency, TF over GST control); with SPI1 it was 1.05 fold enrichment (6-mer frequency, TF over GST control). The binding signal with ELK3 was 1 fold enrichment (6-mer frequency, TF over GST control); in the assay with FEV, 1.06 fold enrichment (6-mer frequency, TF over GST control); with ELF4, 1.15 fold enrichment (6-mer frequency, TF over GST control); with ELK4, 1.12 fold enrichment (6-mer frequency, TF over GST control); with ETV2, 1.01 fold enrichment (6-mer frequency, TF over GST control); in the assay with ETV3L it was 1.01 fold enrichment (6-mer frequency, TF over GST control). For the same sequence, the binding signal in the assay with SPDEF is 1.04 fold enrichment (6-mer frequency, TF over GST control); with ETV7 it was 1.03 fold enrichment (6-mer frequency, TF over GST control); with ETV3 it was 1.04 fold enrichment (6-mer frequency, TF over GST control); in the assay with ETV6 it was 1.15 fold enrichment (6-mer frequency, TF over GST control).

Values taken from paper PMC7862700, “An all-to-all approach to the identification of sequence-specific readers for epigenetic DNA modifications on cytosine”.
